# Source: PubChem BioAssay (ICCB-Longwood Screening Facility, Harvard Medical School)
# Many of the other results were omitted from the sample, so hits are more common in it than they were.
# Vaccinia pol inh – blocks vaccinia virus processive DNA synthesis | in vitro processive DNA synthesis, absorbance read-out; stronger effect = lower value | normalized absorbance, % (no concentration beside the values) | 46,000 tested, 0.94% active; in the data active = normalized absorbance mostly below about 85%, no sharp cut-off; inactive = mostly above about 86%
# A number is an active result; . = inactive; ! = a repeat was not active.
SMILES,Vaccinia pol inh
O=C(CNC(=O)c1ccccc1F)OCc1ccccc1,.
CCOC(=O)c1cnc2ccc(F)cc2c1NCc1cccnc1,.
COc1cccc(C2(c3ccc(O)cc3)CCCC2)c1,.
CC(=O)NS(=O)(=O)c1ccc(C)cc1,.
OC(COCc1ccccc1)Cn1c2ccccc2c2ccccc21 (stereo not given),.
CCCc1[nH]nc2c1C(c1cc(OC)c(OC(C)=O)c(OC)c1)C(C#N)=C(N)O2 (stereo not given),.
COc1ccccc1C(=O)Nc1nnc(-c2cccc(C)c2)s1,.
CCC(=O)Nc1nc2c(C)c(C)ccc2s1,.
CC1CCCN(CCCNC(=O)c2coc3nc4ccccc4nc23)C1 (stereo not given),60.3
Cc1ccn2cc(-c3cccs3)cc2c1,.
Oc1c(Cl)cc(Cl)cc1/C=N/c1ccnn1-c1ccccc1,.
Cc1nnsc1C(=O)N1CCN(C2c3ccccc3-c3ccccc32)CC1,.
Cc1cc(O)c(C=Nc2ccc(F)cc2)c(=O)o1,.
O=C1c2ccccc2-c2onc3c(Br)cc(N4CCCCC4)c1c23,73
CN(C)CCCn1cc(C2=C(c3c[nH]c4ccccc34)C(=O)NC2=O)c2ccccc21,68
O=S(=O)(NCCN1CCCC1)c1cc2ccccc2s1,.
Cc1ccc(S(=O)(=O)NCC(O)Cn2c3ccccc3c3ccccc32)cc1 (stereo not given),.
Cc1nn(-c2ccccc2)c2sc(C#N)c(N)c12,79.9
Cc1ccc(/C=C2/C=CC(=O)O2)o1,82
O=C(NO)c1cccs1,.
COc1ccccc1CNCC(O)Cn1c2ccccc2c2ccccc21 (stereo not given),.
NC(=NCc1ccccc1)NC(=O)c1nc(Cl)c(N)nc1N,59.1!
CCCOC(=O)CN1C(=O)/C(=C/c2ccccc2)SC1=S,.
CCOC(=O)c1ccc(-c2ccc(/C=c3/sc4nc5c(C)c(C)ccc5n4c3=O)o2)cc1,.
O=c1c2ccccc2nc(SCc2ccccc2)n1OCc1ccccc1,.
SMILES,Vaccinia pol inh
CCOC(=O)CN1C(=O)/C(=C/c2ccccc2)SC1=S,82
Cc1ccc(NN)cc1,65.0
COc1ccc(/C=C(\NC(=O)c2ccccc2)C(=O)Nc2ccc(F)cc2)cc1OC,.
COC(=O)c1ccc2nc(NC(C)=O)sc2c1,.
NC(CSCc1oc(-c2ccccc2)cc1C(=O)O)C(=O)O (stereo not given),77
N#Cc1ccc(COC(=O)Cc2ccccc2)cc1,.
O=C(Nc1cccc(C2=NCCN2)c1)Nc1cccc(C2=NCCN2)c1,78.4
Cc1cc(C(=O)N2CCN(C3c4ccccc4-c4ccccc43)CC2)c(C)o1,.
Cc1nc(C)nc(N(Cc2ccccc2Cl)Cc2ccccc2Cl)n1,.
CCOC(=O)c1c(NS(=O)(=O)c2ccc(Br)cc2)sc2c1CCC(C)C2 (stereo not given),.
S=C(Nc1ccccc1)Nc1ccccc1-c1nc2ccccc2[nH]1,68.5
CC1(C)CC(=O)c2c(oc3ccc(NS(=O)(=O)c4ccc5ccccc5c4)cc23)C1,.
CCS(=O)(=O)N1CCN=C1SCc1ccc(C)cc1,.
Cc1ccc(-c2cn3c(n2)CCC3)cc1,.
O=C(c1ccc2c(c1)N(Cc1ccc(F)cc1)CCS2)N1CCCCC1,.
O=C(CCN1CCCCC1)Nc1ccc(F)c(Cl)c1,.
Cc1ccc(/C=C2\CC/C(=C\c3ccc(C)o3)C2=O)o1,.
COc1ccc2c(c1)C(=O)N(C)C(=O)C2,.
C=CC[n+]1cc(-c2ccccc2)n2c1CCCCC2,.
O=C(/C=C/c1ccccc1)OCC(=O)c1cc2ccccc2o1,.
COc1ccc2c(C)cc(SCc3c(C)noc3C)nc2c1,.
CC(C)(C)NC(=O)CC12CC3CC(CC(C3)C1)C2,.
Cc1nc2ccc(Cl)cc2c(-c2ccccc2)c1C(=O)N1CCOCC1,.
O=C(NCC(=O)N1CCc2ccccc21)c1cccc(Cl)c1,.
Cc1ccc(C(=O)OCC(=O)N2CCCC2)s1,.
SMILES,Vaccinia pol inh
Cc1csc2sc(COC(=O)Nc3ccccc3)c(C)c12,.
O=C(COc1ccc2ccccc2c1)NCc1ccc2c(c1)OCO2,.
CCN1CCN(c2cc(C)c3ccc(OC)cc3n2)CC1,.
CCn1c(-c2cccc(C)c2)nc2ccccc21,.
Cn1sc(=Nc2ccccc2)nc1-c1ccccc1,.
O=C(O)c1ccccc1C(=O)N1CCN(C2c3ccccc3-c3ccccc32)CC1,74
CNC(=O)COc1ccc(NC(=O)CCn2nc(-c3ccc(Cl)cc3)c3ccccc3c2=O)cc1,.
CC(NC(=O)C1C(=O)NC2(C)CC1c1ccccc1O2)c1ccccc1 (stereo not given),.
Oc1ccc(-c2ccccc2)cc1CN1CCN(c2ccccc2)CC1,.
O=C(O)Cn1c2ccc(Br)cc2c2nc3ccccc3nc21,.
OCc1cc(-c2ccccc2Cl)no1,.
CCSc1nnc(NC(=O)CSc2nccn2-c2ccccc2)s1,.
Oc1ccc(Br)cc1C=NCC12CCC3CC(CC(C3)C1)C2,.
CCn1c(O)c(/C=c2/c(C)c(C#N)c3nc4ccccc4n3c2=O)n(CC)c1=S,.
CCOc1nc(Nc2ccc(I)cc2C)nc(NC2CCCCC2)n1,.
CC1CCCCN1C(=O)CSc1ccc2ccccc2c1 (stereo not given),73.2
NC(CC(=O)O)c1cccc(Oc2ccccc2)c1 (stereo not given),.
O=c1c2ccccc2nc(SCc2c(F)cccc2F)n1Cc1ccccc1,76.3
Cc1nc2c3ccccc3nc(NN3C(=O)CCC3=O)n2n1,.
CC(C)OC(=O)c1ccc2[nH]c3c(c2c1)CCCC3,.
Cc1ccc(C)n1C(CC(=O)O)c1ccc(C#N)cc1 (stereo not given),.
COc1ccc2c(c1)cc1n2CCN=C1N,.
Cc1ccccc1NC1=NCCS1,.
O=C1c2ccccc2-c2n[nH]c(=O)c3ccc(N4CCOCC4)c1c23,.
COc1ccc2cc1Oc1ccc(cc1)C[C@H]1c3cc(c(OC)cc3CCN1C)Oc1c(OC)c(OC)cc3c1[C@H](C2)N(C)CC3,83.9
SMILES,Vaccinia pol inh
O=C(OCC(=O)N1CCCCC1)c1ccc(Oc2ccccc2)cc1,.
Cc1ccc(C)n1-c1cccc(N)c1,.
c1ccc2sc(CCc3nc4ccccc4s3)nc2c1,.
O=C(O)CN1C(=O)/C(=C/c2ccccc2)SC1=S,.
O=C(O)CCCC(=O)c1ccccc1,.
COc1ccc(CSc2ncn[nH]2)cc1,.
c1ccc(-c2nsc(NC3Cc4ccccc4C3)n2)cc1,.
O=C(Nc1ccccc1)N1CCN(c2ccc(C(F)(F)F)cn2)CC1,.
CCC(C)c1ccccc1N=Cc1cccs1 (stereo not given),.
O=C(COc1ccccc1)Oc1cc(-c2ccccc2)c2oc(=O)sc2c1,.
COc1ccc2c(c1)c1nc(N(C)C)nc3c1n2CCN3C,11.2
CCOc1ccc2nc(SCC)[nH]c2c1,.
O=C(OCCO)c1cccc2c1-c1ccccc1C2=O,74
Cc1ccc(S(=O)(=O)Nc2c(-c3ccccc3)c3cc(C)ccc3[nH]c2=O)cc1,.
Cc1ccc(Nc2ccc(C)cc2)cc1,.
COc1ccc(/C=N/n2cnc3c([nH]c4ccc(OC)cc43)c2=O)cc1,.
CSCCC(C(=O)O)n1c(O)c(/C=C2\C=Nc3ccccc32)sc1=S (stereo not given),78
O=C1O/C(=C\N2CCN(c3ccccc3)CC2)c2ccccc21,.
COc1cccc(N(Cc2ccc(C)cc2)C2=NC3CS(=O)(=O)CC3S2)c1 (stereo not given),68.1
